This excerpt belongs to a sample that is enriched for hits.
YopH inh = YopH tyrosine phosphatase inhibitors, primary screen, biochemical, fluorescence Ex485/Em525 | AID 898, 2007 | YopH tyrosine phosphatase [Yersinia enterocolitica] | inhibition, % (no concentration beside the values) | 0.16% of 140,000 active; in the data active = inhibition above about 50%
RmlCD inh 1536 = M. tuberculosis RmlC/RmlD coupled enzyme inhibitors, primary screen, biochemical, compound mixtures, 384-well, from 1536-well plates; 0.03% of 160,000 active; AID 1533, 2009; inhibition, % at 3.6 µM; RmlC+RmlD coupled enzyme assay, percent inhibition; primary screen in compound mixtures; dTDP-4-dehydrorhamnose reductase (Mycobacterium tuberculosis (strain ATCC 25618 / H37Rv)) …; in the data active = inhibition mostly above about 34%, no sharp cut-off
Target sequence (P9WH09 whole entry, looked up): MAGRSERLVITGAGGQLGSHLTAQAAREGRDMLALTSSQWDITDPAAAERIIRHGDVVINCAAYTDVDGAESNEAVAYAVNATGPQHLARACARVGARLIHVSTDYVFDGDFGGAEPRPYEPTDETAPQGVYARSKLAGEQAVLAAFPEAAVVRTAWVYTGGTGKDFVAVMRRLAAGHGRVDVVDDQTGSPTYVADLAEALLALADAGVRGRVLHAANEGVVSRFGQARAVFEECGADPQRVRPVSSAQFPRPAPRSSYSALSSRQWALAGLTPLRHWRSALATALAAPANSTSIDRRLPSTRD
Target sequence (P9WH11 whole entry, looked up): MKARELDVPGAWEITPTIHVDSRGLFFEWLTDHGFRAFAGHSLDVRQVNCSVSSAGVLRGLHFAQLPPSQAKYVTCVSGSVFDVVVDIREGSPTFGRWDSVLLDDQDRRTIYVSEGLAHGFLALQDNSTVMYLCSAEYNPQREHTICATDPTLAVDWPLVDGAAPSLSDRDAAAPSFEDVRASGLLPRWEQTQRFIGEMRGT
Starred values were filed as active, the others as inactive; ? = inconclusive; . = not tested or not shown.

SMILES	YopH inh	RmlCD inh 1536
CN1C(=O)C(Cc2cccc3ccccc23)C(=O)N(C)C1=O	55*	-8
O=[N+]([O-])c1ccc(-c2csc3[n+]2CCS3)cc1	51*	.
Nn1c(SCC(=O)Nc2cccc(F)c2)nnc1C1CCCCC1	-50	12
N#CCSc1ccc(-c2nc3ccccc3[nH]2)cn1	.	-4
COc1ccccc1CN1C(=O)c2ccncc2C1=O	-4	-7
CCC(=O)N1Cc2ccccc2-c2ccccc2C1=O	52*	.
O=C1c2ccccc2C(=O)C12OC2c1cccc2ccccc12 (stereo unspecified)	99*	4
O=C(NCc1cccnc1)c1ccc(NC(=O)c2cccc([N+](=O)[O-])c2)cc1	.	5
CCCC(=O)NCc1ccncc1	.	-10
O=c1[nH]c(/C=C/c2ccc(Br)cc2)nc2c1cnn2-c1ccccc1	.	-7
CCN(Cc1cc(=O)n2ccsc2n1)Cc1nc2ccccc2c(=O)[nH]1	.	0
CCN(CC)c1ccc(NC(=O)c2cc(OC)cc(OC)c2)c(C)c1	-112	8
CC12CC3CC(C)(C1)CC(Nc1nc(N4CCOCC4)nc4ccccc14)(C3)C2	.	20
Cc1ccc(NC(=O)CSc2nnc(-c3cccnc3)n2CCN2CCCCC2)cc1	-17	34
CC(C)CN1C(=O)NC(NS(=O)(=O)c2ccc(N)cc2)(C(F)(F)F)C1=O (stereo unspecified)	-26	-4
Nc1c(NCCC2=CCCCC2)c(=O)[nH]c(=O)n1Cc1ccccc1	-13	.
CC(C(=O)Nc1ccc2c(c1)OCCO2)N1CCN(C(=O)c2ccco2)CC1 (stereo unspecified)	-24	.
COc1ccc2c(=O)c(-c3ccccc3)c(C)oc2c1	-32	?
Cn1c2ccccc2c(=O)n2c(=O)c3ccccc3cc12	101*	.
CCN1CCN(CCCOc2ccccc2-c2ccccc2)CC1	.	7
O=C(COc1ccc2ccccc2c1)N/N=C/C1CC=CCC1 (stereo unspecified)	-29	-8
CCOC(=O)c1c2c(n(C)c1COC)C(=O)C(=O)c1ccc(Br)cc1-2	80*	.
CC(C)c1ccc(S(=O)(=O)/N=C2/C=C(Sc3ncn[nH]3)C(=O)c3ccccc32)cc1	101*	-15
O=C1Cc2ccccc2C(=O)N1Cc1ccccc1	83*	12
CCOC(=O)N1CCN(c2cc(=O)n(-c3cccc(C)c3)c(=O)[nH]2)CC1	.	5
SMILES	YopH inh	RmlCD inh 1536
Cc1ccc(NC(=O)c2ccnc(C(C)(C)C)c2)cc1	68*	.
O=C(c1ccco1)[C@@H]1[C@@H]2C(=O)N(c3ccc(F)cc3)C(=O)[C@@H]2[C@H]2C=Cc3ccccc3N21	40	-6
O=S(=O)(NCc1ccccc1)NCc1cccc(C(F)(F)F)c1	.	0
COC(CNC(=O)c1coc2nc3ccccc3nc12)OC	.	74*
COc1cccc(-c2nc(CS(=O)(=O)CC(=O)N3CCc4ccccc4C3)c(C)o2)c1	80*	7
CC1CCCC(NC(=O)CCn2c(=O)oc3ccccc32)C1C (stereo unspecified)	-19	4
O=C(NCC1(c2ccccc2)CCCC1)c1cccc(Br)c1	-31	1
O=C(COC(=O)CCC(=O)c1cccs1)NC(=O)c1ccc(OC(F)F)cc1	.	5
O=C1O/C(=C/C(=O)N2CCOCC2)c2ccccc21	-14	.
C=C1C(=O)[C@@]23[C@H](O)C[C@@H]4C(C)(C)CC[C@H](O)[C@@]4(C)[C@@H]2CC[C@@H]1[C@H]3O	-31	.
CC(C(=O)N1CCCc2c1c(=O)oc1ccc(O)cc21)N1CCc2ccccc2C1 (stereo unspecified)	53*	8
COc1cc(CCC(=O)Nc2ccc(S(=O)(=O)NC3=NCCCCC3)cc2)cc(OC)c1OC	.	-4
COc1ccc(CN2C(=O)c3ccccc3C(/C=N/OCc3ccc(Cl)cc3)C2=O)cc1 (stereo unspecified)	-6	7
Cn1nc(-c2ccc(Cl)cc2)nc2c(=O)n(C)c(=O)nc1-2	101*	.
Oc1ccc(Nc2nc3ccccc3nc2Nc2ccc(O)cc2)cc1	70*	-5
CC(C)Cn1c2c(c(O)c(C(=O)Nc3nc4ccccc4s3)c1=O)CCCC2	.	82*
N#C/C(=C/c1cn[nH]c1-c1ccc(Br)cc1)C(=O)O	.	-10
O=C(N/N=C/c1ccc(F)c(F)c1)c1cc2c(s1)-c1ccccc1CC2	-31	16
O=c1nccc(Nc2ccccc2)[nH]1	.	-6
CC[C@@H](NS(=O)(=O)c1ccc(C)cc1)C(=O)Oc1ccc2c3c(c(=O)oc2c1)CCC3	2	46*
Cc1ccc(CCNC(=O)CN(C)S(=O)(=O)c2ccc3c(c2)n(C)c(=O)c(=O)n3C)cc1	.	-10
Cc1ccc(S(=O)(=O)CCC(=O)OCC(=O)NCc2ccc(Cl)cc2)cc1	.	6
CCOc1ccc(S(=O)(=O)Nc2ccc(O)c(Sc3ncn[nH]3)c2)cc1	-24	5
COc1ccc(-n2c(=O)c3ccccc3n(CC(=O)NCc3ccco3)c2=O)cc1	.	-1
CC1CCN(CCC(=O)N2CCCc3c2c(=O)oc2ccc(O)cc32)CC1	61*	-6
SMILES	YopH inh	RmlCD inh 1536
CCOC(=O)C(C)Sc1nnc(-c2ccccc2O)n1-c1ccc(C)cc1 (stereo unspecified)	-39	11
COc1ccc(CN2C(=O)c3ccccc3C(/C=N\OCc3ccc(F)cc3)C2=O)cc1 (stereo unspecified)	59*	5
CCN(CC)c1ccc(NC(=O)c2cccc(OC)c2)c(C)c1	51*	-9
CN1C(=O)C(Cc2c[nH]c3ccccc23)C(=O)N(C)C1=O	-26	.
COC(=O)CCC(=O)Nc1ccc(NC(=O)CCC(=O)OC)cc1	-46	.
COc1ccc(Oc2c(C)oc3c(CN4CCOCC4)c(O)ccc3c2=O)cc1	-12	5
O=C(O)c1ccccc1SCC(=O)N1CCCCC1	-31	12
O=C(c1ccco1)[C@@H]1[C@@H]2C(=O)N(c3ccccc3)C(=O)[C@@H]2C2c3ccccc3C=CN21 (stereo partly specified)	82*	.
COCCNC(=O)c1c(NC(=O)c2ccco2)n(Cc2ccccc2)c2nc3ccccc3nc12	-13	-3
CCN(CC)c1ccc(N=Cc2ccc(N(CC)CC)cc2O)cc1	-17	.
O=C(c1ccco1)[C@@H]1[C@@H]2C(=O)N(c3ccc(F)cc3)C(=O)[C@@H]2C2c3ccccc3C=CN21 (stereo partly specified)	74*	8
COCCCNC(=O)CC(NS(=O)(=O)c1ccc(C)cc1)c1ccco1 (stereo unspecified)	-26	4
CC(C)(C)c1cc(C(=O)Nc2ccccc2)ccn1	-39	3
O=C(NCCN1CCOCC1)c1ccncc1	-31	-6
O=C1COc2ccc(C(=O)COc3ccc([N+](=O)[O-])cc3)cc2N1	.	-6
CC(C)CC(C(=O)Oc1ccc2c3c(c(=O)oc2c1)CCC3)N1C(=O)c2ccccc2C1=O (stereo unspecified)	-8	55*
CCOC(=O)c1ccc(NS(=O)(=O)c2cc(-c3nnnn3C(C)C)ccc2OC)cc1	62*	.
Nc1cccc2nsnc12	.	18
Cc1cccc(/C=N\NC(=O)c2sccc2-n2cccc2)c1	31	.
CCN1CCN(CCCOc2ccc(-c3ccccc3)cc2)CC1	55*	-5

Source: PubChem BioAssay
